Screening results as filed in PubChem BioAssay.
D2 PAM-1 – positively modulates the human D2 dopamine receptor allosterically. P14416. HEK293 T-REx D2, calcium flux, EC20 dopamine potentiation. potentiation, % at 10 µM. actives 0.34% (n = 340,000);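 active = potentiation over 3 SD above the plate norm, cut at about 30% in these data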
Target sequence (P14416 whole entry, looked up): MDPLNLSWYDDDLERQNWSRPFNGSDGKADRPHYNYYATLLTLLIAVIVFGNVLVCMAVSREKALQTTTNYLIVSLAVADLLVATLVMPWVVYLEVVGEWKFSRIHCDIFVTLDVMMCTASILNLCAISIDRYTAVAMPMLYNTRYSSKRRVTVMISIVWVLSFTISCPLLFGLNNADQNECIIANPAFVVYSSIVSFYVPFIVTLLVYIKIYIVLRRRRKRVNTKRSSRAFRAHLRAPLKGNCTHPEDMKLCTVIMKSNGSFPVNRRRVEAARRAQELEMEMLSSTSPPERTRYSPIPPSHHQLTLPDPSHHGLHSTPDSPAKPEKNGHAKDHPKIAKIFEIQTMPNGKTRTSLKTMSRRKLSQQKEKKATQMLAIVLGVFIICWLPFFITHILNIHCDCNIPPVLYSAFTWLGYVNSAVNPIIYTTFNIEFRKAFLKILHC
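Cells plated with tetracycline inducer and held overnight at 30 C; calcium dye loaded 30–90 min at room temperature; baseline taken, compound added and read 180 s; EC20 dopamine then added and read 180 s.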
D2 ag-1 – activates the human D2 dopamine receptor | activation, % (no concentration beside the values) | P14416 | DiscoveRx PathHunter D2 beta-arrestin, luminescence, 90 min; 100% = 57 uM dopamine signal | actives 0.084% (n = 360,000); in the data active = activation above about 40%; inconclusive = between about 15% and that limit
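Agonist mode: compounds alone added to overnight-plated D2 PathHunter cells for 90 min at 37 C, with 57 uM final dopamine (EC100) defining full response. Beta-arrestin recruitment detected by chemiluminescent reagent, read after 1 h at ambient temperature.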
D2 ag-2 – activates the human D2 dopamine receptor; P14416; HEK293 T-REx D2 cells, calcium flux agonist mode; activation, % at 2 µM; actives 0.53% (n = 340,000); AID 485358;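 active = activation over 3 SD above normal in the single-dose calcium agonist read, cut at about 30% in these data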
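Calcium-flux readout, 1 cycle/sec over 180 s following compound pin transfer, in inducible HEK293 Trex D2 cells (force-coupled); dopamine controls included. Positive calcium responses during this window marked compounds as potential agonists.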
D2 PAM-2 – human D2 receptor positive allosteric modulation. P14416. DiscoveRx D2 beta-arrestin cells, luminescence, 90 min; 100% = 57 uM dopamine signal. potentiation, % (no concentration beside the values). actives 0.23% (n = 360,000); in the data active = potentiation above about 50%; inconclusive = mostly about 30% to 49%
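PathHunter beta-arrestin assay in DiscoveRx D2 cells. Compounds were added with an EC20 of dopamine (50 nM final) for 90 min at 37 deg C. Luminescence was read 1 h after detection reagent, with 57 uM dopamine as the EC100 control.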
D2 antag – antagonists of human D2 dopamine receptor | actives 2% (n = 340,000) | P14416 | HEK293 TREx D2 cells, calcium flux, dopamine EC80 | inhibition, % at 10 µM | AID 485344; in the data active = inhibition above about 30%; inactive = below that, where a call was filed
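In this primary screen, negative modulation is detected by tracking calcium flux after an EC80 dopamine challenge in inducible HEK293 T-REx D2 cells preexposed to test compound for 180 s.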
Of the large screens only hits and unclear results are named; the others gave an inactive call; ! = a repeat was not active. An excerpt weighted towards active compounds, which were near 2.4% of everything screened.

CCN1CCN(c2oc(-c3ccccc3)nc2S(=O)(=O)c2ccc(C)cc2)CC1	D2 antag 47
Cc1ccc(S(=O)(=O)N(C)C)cc1NC(=S)Nc1ccc2[nH]c(=O)[nH]c2c1	D2 antag 48.9
COc1ccccc1OCCCCN1CCN(C(c2ccccc2)c2ccccc2)CC1	D2 antag 61.0
Cc1ccc(C)c(N2CCN(C(=O)CCS(=O)(=O)c3cc(Br)cc4c3N(C(=O)C3CC3)CC4)CC2)c1	none (no result: D2 ag-1, D2 PAM-2, D2 antag)
CCS(=O)(=O)N1CCC(n2c(C(F)(F)F)nc3cccnc32)CC1	none (no result: D2 ag-1, D2 PAM-2, D2 antag)
CCOc1ccc(NC(=O)Nc2cc(C(C)C)ccc2C)cc1	D2 antag 31.2 (no result: D2 ag-1, D2 PAM-2)
COc1cc(OC)c2c(-c3ccccc3)cc(=O)oc2c1C(CC(=O)N1CCOCC1)c1ccc(N(C)C)cc1 (stereo not drawn)	D2 antag 31
CCOCCCNC(=O)Cn1nc(C)n2c(cc3cc(C)ccc32)c1=O	none (no result: D2 ag-1, D2 PAM-2, D2 antag)
Cc1ccc(C)c(C(=O)COC(=O)c2ccccc2N2C(=O)C3C4CCC(C4)C3C2=O)c1 (stereo not drawn)	D2 PAM-1 40.7
CC(=O)c1cc(-c2ccccc2)n(CCC(=O)NC(C)c2ccccc2)c1C (stereo not drawn)	none (no result: D2 ag-1, D2 PAM-2, D2 antag)
CC(=O)NCCn1c(SCc2ccc(C)cc2)nc2ccccc2c1=O	none
CCCNC(=O)C1(C)CCN(C(=O)c2cccc(C(F)(F)F)c2)C1 (stereo not drawn)	none (no result: D2 PAM-1, D2 ag-2, D2 antag)
COc1cccc(C(C)(O)c2nc(-c3cccc(NC(C)=O)c3)cs2)c1 (stereo not drawn)	none (no result: D2 PAM-1, D2 ag-2, D2 antag)
O=C(Nc1ccsc1C(=O)NC1CCCCC1)c1ccccc1	D2 antag 30.7
COC(=O)c1sc2nc3c(cc2c1N)C(=O)CC(C)(C)C3	none
COc1ccc(-n2nc(C(=O)NCC(=O)NCCc3ccc(OC)c(OC)c3)c3ccccc3c2=O)cc1Cl	D2 PAM-1 55, D2 ag-1 inconclusive
CCOC(=O)CN(C(=O)CSc1nnc2c(n1)[nH]c1ccc(OC)cc12)c1ccc(F)cc1	D2 antag 79.7
CC(=O)Nc1ccc(C(=O)OCC(=O)c2cccc([N+](=O)[O-])c2)cc1	none
CCOC(=O)c1ccc(-n2c(N)c(C(=O)OC)c3nc4ccccc4nc32)cc1	none (no result: D2 ag-1, D2 PAM-2, D2 antag)
COc1ccc(NC(c2ccc(F)cc2)c2nnc(-c3ccccc3Cl)o2)cc1Cl (stereo not drawn)	none (no result: D2 ag-1, D2 PAM-2, D2 antag)
CCn1c(COc2ccccc2)nnc1SCC(=O)c1cccc([N+](=O)[O-])c1	D2 PAM-1 34.6
CCCOc1ccc(C(=O)NCC(c2cccs2)N(C)C)cc1OC (stereo not drawn)	none
CCOc1ccc2nc(S(=O)(=O)NC(=O)C3(C)CCN3C(=O)CCc3cccs3)sc2c1 (stereo not drawn)	none (no result: D2 PAM-1, D2 ag-2, D2 antag)
OC(COc1ccc(F)cc1Cl)CN1CCC(Cc2ccccc2)CC1 (stereo not drawn)	none
CC1(C)CC(=O)CC2(C1)NCC(c1ccccc1)c1c2[nH]c2ccccc12 (stereo not drawn)	D2 antag 31
COc1cc(CNCc2cc(OC)c(OC)c(OC)c2)cc(OC)c1	D2 antag 30.1
Cc1ccccc1-c1cc2nc(NCCN3CCCC3)n(C)c(=O)c2s1	none (no result: D2 PAM-1, D2 ag-2, D2 antag)
CCCc1nnc2n1N=C(c1ccc(OC)c(OC)c1)CS2	D2 PAM-1 89
CCN(CC)CCn1c(NCc2ccc3c(c2)OCO3)nc2ccccc21	D2 antag 32.7
CC(C)(C)NC(=O)C(c1ccncc1)N(Cc1cccs1)C(=O)c1csnn1 (stereo not drawn)	none
O=C(NNC(=O)c1sccc1-n1cccc1)c1ccc(Cl)cc1	D2 antag 36
Cc1cc(C)c(C(=O)c2ccc(C(=O)NC(C)(C)C)cc2)c(C)c1	D2 antag 40
Cc1ccc(F)cc1NC(=O)CCOc1ccccc1	D2 antag 32
O=C(N/N=C\c1c(O)ccc2ccccc12)c1cncc(Br)c1	D2 ag-2 66
CC(OC(=O)c1cccnc1SCc1cc(=O)n2ccccc2n1)c1ccccn1 (stereo not drawn)	D2 PAM-1 30.1
CCOC(=O)C1=C(C)NC(=O)NC1c1cc2c(cc1Br)OCO2 (stereo not drawn)	D2 PAM-1 51
COc1ccc(-c2nc(CSCC(=O)N3CCN(C)CC3)c(C)o2)cc1OC	D2 antag 40
O=C(COC(=O)c1ccccc1-c1nc2ccccc2s1)NC1CCS(=O)(=O)C1 (stereo not drawn)	D2 antag 32.3
Cc1cccc(OCC(=O)O/N=C(\N)Cc2ccc(Cl)cc2)c1	D2 PAM-1 33.4
N#CC1=C(N)Oc2ccccc2C12C(=O)Nc1n[nH]c(-c3ccccc3)c12 (stereo not drawn)	none
COc1cccc(C(c2sc3nc(-c4ccco4)nn3c2O)N2CCC(C)CC2)c1 (stereo not drawn)	none (no result: D2 ag-1, D2 PAM-2, D2 antag)
CC(C)CN(C(=O)Cn1nnc(-c2ccc(F)cc2)n1)C1CCS(=O)(=O)C1 (stereo not drawn)	D2 antag 55.3
N#C/C(=C\c1ccc(-c2ccc(F)cc2)o1)C(=O)Nc1nc(-c2cccs2)cs1	none
CCN(CC)c1ccc(/C=C2\C(=N)N3N=C(CC(=O)N4CCOCC4)SC3=NC2=O)cc1	D2 ag-2 33
c1ccc(OCCOCCN2CCN(C(c3ccccc3)c3ccccc3)CC2)cc1	none
O=C(Oc1ccc(-c2nnco2)cc1)N1CCCCC1	D2 PAM-1 34.5
CCOc1nc(-c2ccccc2)ccc1-c1noc(-c2ccc(C)cc2)n1	none (no result: D2 ag-1, D2 PAM-2, D2 antag)
CN(Cc1ccccc1F)c1nc(-c2cccnc2)nc2ccccc12	none (no result: D2 PAM-1, D2 ag-2, D2 antag)
N/C(Cc1ccc(Cl)cc1)=N\OC(=O)c1ccccc1	D2 ag-1 inconclusive, D2 PAM-2 68.2
Cc1c(C(=O)Nc2cccc(C#N)c2)sc2nc3n(c(=O)c12)CCCCC3	none (no result: D2 ag-1, D2 PAM-2, D2 antag)
Cc1onc(-c2ccccc2)c1C(=O)Nc1nnc(COc2ccc(Cl)cc2)s1	D2 PAM-2 inconclusive, D2 antag 38.9 (no result: D2 PAM-1)
CCOC(=O)c1c(C)oc2ncnc(Nc3cc(Cl)ccc3OC)c12	none (no result: D2 ag-1, D2 PAM-2, D2 antag)
COc1ccccc1-c1cnc(C(O)c2cc(C)ccc2C)[nH]1 (stereo not drawn)	none (no result: D2 PAM-1, D2 ag-2, D2 antag)
Brc1ccccc1OCCCN1CCOCC1	none
Cc1ccc(OCC(=O)Nc2ccccc2C(=O)OCc2cc(=O)n3ccsc3n2)cc1C	none (no result: D2 ag-1, D2 ag-2, D2 PAM-2, D2 antag)
NNC(=O)CN1C(c2cccc(Cl)c2)=Nc2ccc(Br)cc2C1c1ccccc1 (stereo not drawn)	D2 antag 33.9
Brc1ccccc1OCCNCc1ccccc1	D2 antag 94
COc1cc(CN(CC2CCCO2)C(=O)c2ccc(F)cc2)cc(OC)c1OC (stereo not drawn)	none (no result: D2 ag-1, D2 PAM-2, D2 antag)
O=C1c2cccc3c(N4CCCCC4)ccc(c23)C(=O)N1c1ccccn1	D2 ag-2 37.3
